Source: PubChem (National Center for Advancing Translational Sciences (NCATS))
Compounds with a hit are over-represented: about 6.5% of the library has one in this group of screens.
HT1080 IDH1KD tx: qHTS for induction of synthetic lethality in tumor cells producing 2HG: qHTS for the HT-1080-IDH1KD cell line; HT-1080 IDH1 knockdown viability, ATP luminescence, 48 h; Potency, µM (highest dose often 46.1 µM), without a hit: top-dose activity, negative = toxicity, usual class: cytotoxic; hit rate 2% among 360,000;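 also: potency is read from the fitted curve at half-maximal effect; 0% = DMSO wells and -100% = cell-free medium wells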
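IDH1KD HT-1080 cells, 750/well, RPMI + 5% FBS; compound pinned after 2 h settling; 48 h, 37 °C; CellTiter-Glo luminescence; % activity normalised to DMSO and no-cell wells; curves fitted, classed by r2 and efficacy.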
Giardia kill: Small Molecules that selectively kill Giardia lamblia: qHTS. activity change, % at 7.66 µM, hits read low. AID 540267, 2011. hit rate 0.15% among 340,000. Giardia lamblia trophozoite viability; in the data active = activity change below about -80%; inconclusive = between about -30% and that limit;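 also: parasites exposed to compound for two days anaerobically before the ATP read; % is scaled to controls: 0 for no effect and ±100 for the full control effect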
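Anaerobic 48 hrs incubation at 37 deg C of 100 trophozoites/well with test compounds; ATPLite 1-Step luminescence, 15-30 min RT, reports cellular ATP as viability.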
IL1B secr inh: qHTS for Inhibitors of Inflammasome Signaling: IL-1-beta AlphaLISA Primary Screen; THP-1 LPS/ATP IL-1B secretion, AlphaLISA, 16 h; active compounds read low; activity change, % at 57.5 µM; hit rate 4.7% among 360,000; in the data active = activity change below about -50%; inconclusive = mostly about -30% to -49%; also: % is scaled to controls: 0 for no effect and ±100 for the full control effect
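Secreted IL-1B measured by AlphaLISA bead assay after 16 h compound exposure of THP-1 cells; compounds (final up to 57.5 uM) added 1 h before LPS (250 ng/mL) and ATP (1.25 mM) stimulation; lower signal means less secretion.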
HepG2 tox: qHTS for Inhibitors of TGF-b: Cytotox Counterscreen | hit rate 0.76% among 410,000 | Potency, µM (highest dose often 46.1 µM), inactives show top-dose activity change, negative = cytotoxicity, actives largely listed as cytotoxic | AID 588856, 2011 | HepG2 CAGA-GFP viability, ATP luminescence, 18 h; also: potency is read from the fitted curve at half-maximal effect
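HepG2 CAGA-GFP cells (1000/well, DMEM with 1% FBS) received compound, then TGF-beta at 500 pg/mL final, and were incubated 18 hours at 37 degrees C. Viability was read by CellTiter-Glo luminescence. Media-only wells were set as complete cell-killing and DMSO as no toxicity.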
TGFb inhibitor: qHTS for Inhibitors of TGF-b; HepG2 CAGA-GFP TGF-b/SMAD3 reporter, GFP fluorescence, 18 h; TGF-beta stimulated, 500 pg/mL final; Potency, µM (highest dose often 46.1 µM), for the others: top-dose activity, negative = inhibition, actives largely listed as inhibitors; hit rate 1.2% among 410,000; AID 588855, 2011; also: potency is read from the fitted curve at half-maximal effect; % is scaled to controls: 0 for no effect and ±100 for the full control effect; nearly all actives have a fitted effect of over 65% in size
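Smad-responsive CAGA-GFP expression was quantified in HEPG2 cells exposed to compounds and 500 pg/mL final TGF-beta for 18 h at 37 degrees C; unstimulated wells defined full inhibition.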
HT1080-NT tox: qHTS for induction of synthetic lethality in tumor cells producing 2HG: qHTS for the HT-1080-NT fibrosarcoma cell line; HT-1080-NT fibrosarcoma viability, CellTiter-Glo ATP luminescence, 48 h; Potency, µM (top dose mostly 46.1 µM), for inactives: at the top dose activity, negative = less viability, usual class: cytotoxic; hit rate 1.6% among 360,000;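 also: NT is the 2HG producing partner of a matched IDH1 knockdown line; potency is read from the fitted curve at half-maximal effect; 0% = DMSO-treated cells and -100% = media-only wells without cells; nearly all actives have a fitted effect of over 55% in size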
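HT-1080-NT fibrosarcoma cells (2HG-overproducing), 750 cells/well in RPMI with 5% FBS, dosed after 2 h and incubated 48 h at 37C. CellTiter-Glo luminescence normalized to DMSO and no-cell wells; concentration-response curves fitted and classed.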
Starred values were filed as active, the others as inactive; u = inconclusive; x = no result shown; ! = a repeat was not active. Unless noted, calls follow the shape of the dose curve; as a rule, active = well fitted curve in the direction sought with a large enough effect; inconclusive = small, poorly fitted or top-dose-only effect, or another doubt; inactive = no such curve, though single readings can be large; an effect the other way counts as inactive or inconclusive.

SMILES	HT1080 IDH1KD tx	Giardia kill	IL1B secr inh	HepG2 tox	TGFb inhibitor	HT1080-NT tox
COc1cc2c(cc1OC)CN(c1ccc3ccccc3n1)CC2	-18%	-20	-89*	-20%	-16%	-24%
Cc1cc(O)cc2c1C(c1ccc(F)cc1)CC1(CC(C)(C)NC(=S)N1)O2 (stereo not drawn)	-14%	-6	33	1%	1%	-11%
COc1cc(C2Nc3ccc4ncccc4c3C3=C2C(=O)CCC3)ccc1O (stereo not drawn)	5.8µM*	17	9	-11%	5%	u
COc1ccc(NC(=O)C(=O)NCCC2CCCCN2S(=O)(=O)c2cccs2)cc1 (stereo not drawn)	5.8µM*	3	-27	5%	2%	u
COc1ccc(C2=NOC(C(=O)Nc3cccc(O)c3)C2)cc1 (stereo not drawn)	-11%	12	-17	-6%	2%	-10%
CN(CCOc1ccc(Br)cc1)CC(O)c1ccccc1 (stereo not drawn)	-5%	3	-2	-48%	-25%	-1%
CC(C)(C)c1ccccc1OCCCCCNCCO	u	4	-53*	-57%	-4%	u
CC(C)NC(=O)NC(=O)COC(=O)Cc1c(F)cccc1Cl	-1%	-4	-7	1%	12%	-2%
CC(=O)c1ccc(Nc2cc(C)nc3ccc(C)cc23)cc1	u	14	-104*	-45%	-13%	21µM*
COc1ccc(NC(=O)CCSc2nc(-c3ccco3)cc(C(F)(F)F)n2)cc1OC	x	x	x	-11%	-4%	x
COc1ccc(CNC(=S)Nc2ccccc2)cc1Cl	-9%	31	u	-27%	u	-4%
Cc1[nH]nc2c1C(C(C)c1ccccc1)C(C#N)=C(N)O2 (stereo not drawn)	0%	8	-86*	-23%	-29%	-18%
O=C(CNC(=O)c1ccccc1)OCC(=O)N1c2ccccc2Sc2ccccc21	10%	-10	0	7%	4%	6%
CCN(CC)S(=O)(=O)c1ccc(N/N=C(\C)c2ccncc2)c([N+](=O)[O-])c1	-1%	5	54	-6%	-4%	4%
Cc1cc(NC(=O)CSc2nc3ccccc3n2CCC#N)no1	6%	u	-56*	-11%	7%	-2%
CC(C)(C)NC(=O)C[C@H]1C[C@H](C(=O)N2CCCCC2)[C@@]2(C)c3[nH]c4cc(-c5ccco5)ccc4c3CCN2C1=O	-17%	7	1	-28%	u	-21%
CCOc1ccccc1CNC(=O)c1cc2n(n1)CCCN(Cc1ccc(C)cc1)C2=O	x	x	x	-27%	u	x
COc1ccc(-c2nc3ccc(Cl)cn3c2NC2CCCCC2)cc1SC1CCCCC1	16%	-11	-58*	-25%	u	9%
O=C(NN=Cc1ccc2c(c1)OCO2)C1CC1	23%	-1	-12	0%	0%	3%
Clc1cccc(Cl)c1NC1=NCCC1	1%	21	14	1%	-2%	3%
COCCCN(C(=S)Nc1cc(Cl)cc(Cl)c1)C(C)c1ccccn1 (stereo not drawn)	-12%	-14	0	16µM*	u	u
O=C(NCCCCc1ccccc1)NC[C@@H]1CC[C@@H](Cc2ccc(-c3ccccc3)cc2)O1	-21%	-3	-13	-26%	u	-16%
CC(C)Cc1cc(C(=O)Nc2ccc3c(c2)OCO3)no1	5.2µM*	4	-22	-22%	5%	u
O=[N+]([O-])c1ccc2c(c1)C(N1CCN(CCO)CC1)Cc1ccc(F)cc1S2 (stereo not drawn)	16µM*	x	0	-63%	u	16µM*
COc1ccc2sc3cccc(NCCN(C)C)c3c(=O)c2c1	16µM*	x	-7	3%	u	16µM*
SMILES	HT1080 IDH1KD tx	Giardia kill	IL1B secr inh	HepG2 tox	TGFb inhibitor	HT1080-NT tox
CCOC(=O)N1CCc2c(sc3c2c(=O)n(CCc2ccccc2)c(=O)n3Cc2ccc(F)cc2)C1	x	x	x	-13%	-11%	x
C#CC[N+]1(CC#Cc2ccc(C#CC[N+]3(CC#C)CCOCC3)cc2)CCOCC1	-3%	-3	-8	-19%	-1%	2%
CCOc1ccc(N(CC(=O)Nc2ccc(OC)cc2)C2=NC3CS(=O)(=O)CC3S2)cc1 (stereo not drawn)	-9%	u	-58*	2%	8%	-14%
CC(O)CNCCCOc1ccc(Cl)cc1C(C)(C)C (stereo not drawn)	u	9	-66*	-99%	u	18µM*
COc1ccccc1CNC(=O)C1CCN(c2nnc(C)c3c(C)n(-c4ccccc4)nc23)CC1	x	x	x	-19%	x	x
C/C(=N\NC(N)=S)c1ccc2c(c1)OCCO2	3%	10	3	-7%	7%	2%
Cc1ccc(C)c(-n2nnnc2Sc2nnnn2-c2ccccc2)c1	16µM*	7	-109*	-35%	u	u
COc1cc2c(cc1OC)CN(c1ccc(-c3ccccc3OC)nn1)CC2	-12%	23	x	-21%	-18%	2%
O=C(C/C=N\OCc1ccc([N+](=O)[O-])cc1)Nc1ccccc1	4%	-7	13	-1%	-1%	-1%
CCc1ccccc1NC(=O)c1ccc(CN2CCC(Cc3ccccc3)CC2)cc1	u	15	-80*	-60%	u	21µM*
CCC(C)(C)n1nnnc1C(c1cc2cc(C)cc(C)c2[nH]c1=O)N1CCCC1 (stereo not drawn)	-17%	3	-51*	3%	4%	-2%
CC1CCCN(S(=O)(=O)c2ccc(NC(=O)CN3C(=O)NC(C)(c4ccccc4)C3=O)cc2)C1 (stereo not drawn)	-3%	-3	-52*	-28%	0%	-4%
COC(=O)c1ccc(COC(=O)CNC(=O)CNC(=O)c2ccc(OC)cc2)cc1	5%	-9	-67*	29%	-20%	8%
C[C@@H](NC(=O)c1nc[nH]c1C(=O)NCCCCCNC(=O)OC(C)(C)C)c1ccccc1	-8%	4	7	-34%	u	-7%
CCc1nc(-c2ccc(OC)c(OC)c2)cc2cc(OC)c(OC)cc12	2%	2	-8	5%	-1%	3%
CC(=O)c1cnn(-c2ccc(Cl)cc2)c1C	21%	-9	9	-48%	0%	27%
COc1ccc(Nc2cc(C(=O)NCc3ccccc3)c3ccccc3n2)cc1OC	x	x	x	-11%	-5%	x
COc1ccc(/C=C2/C(=O)OCc3cc(OC)c(OC)cc32)cc1	2.3µM*	9	-51*	-3%	3%	3.3µM*
